Screening data deposited in PubChem BioAssay by Broad Institute.
Glyco luc inh: increase of ERlucT glycosylation luciferase signal, primary screen, N-linked glycosylation inhibitor project, D54 ERlucT cells, luminescence, set 2 | reporter increase, % at 12.5 µM | 360,000 tested, 0.23% active | D54 ERlucT glycosylation luciferase reporter, 24 h; percent of 100 nM tunicamycin response;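 active = mean luciferase reporter signal, scaled so untreated is 0 and the glycosylation-blocking control 100, at or above a set limit in every replicate; inconclusive = mean reaches the limit but not every replicate does; inactive = mean below the limit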;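 note: luciferase carries N-glycosylation sites so blocking glycosylation raises the light; 0% = median of neutral control wells and 100% = median of 100 nM tunicamycin wells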
Vif imaging: HIV Vif self-association inhibitors, primary screen, imaging, HEK293T, single point; HEK293T cells, Vif self-association by quenched fluorescence, 24 h; inhibition, % at 7.49 µM; AID 602346, 2012; 340,000 tested, 0.35% active; in the data active = inhibition above about 50%, passing the limit was not always enough; inconclusive = no clear call, values can overlap the other calls; inactive = below about 31%
MITF act: activators of MITF-driven TRPM1 promoter reporter, primary screen, cell-based, SK-MEL-5, luciferase, single point | SK-MEL-5 TRPM1-promoter luciferase, 24 h; % of positive control, neutral wells = 0 | activation, % at 12.5 µM | 300,000 tested, 0.75% active | AID 588334, 2011;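 active = mean activation of at least 80% with every replicate also reaching 80%; inconclusive = mean reaches 80% but some replicate falls short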;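 note: 0% = neutral control wells and 100% = parthenolide positive control wells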
esBAF inh: Bmi1 luciferase reporter increase in mESCs, primary screen, esBAF inhibitor project, mouse ES cells, Bmi1 luciferase knock-in, single point; 24 h; 100% = twice the neutral-well signal; reporter increase, % at 12.5 µM; 350,000 tested, 2% active; in the data active = activation above about 40%; inconclusive = no clear call, values can overlap the other calls;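 note: 0% = median of the plate's neutral control wells and 100% = double that signal; a rise in the Bmi1 reporter signal indicates esBAF inhibition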
Wnt act: Wnt/beta-catenin pathway activators, primary screen, cell-based, plate reader, single point. Wnt/beta-catenin reporter cell assay, activator. activation, % at 9.35 µM. 300,000 tested, 1.2% active. AID 743398, 2014; in the data active = activation above about 30%, passing the limit was not always enough; inconclusive = no clear call, values can overlap the other calls;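 note: 0% = neutral control wells and 100% = positive control wells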
PfHsp90 yeast 2: growth inhibition of PfHsp90-expressing yeast, primary screen, antimalarial PfHsp90 inhibitor project, S. cerevisiae, BacTiter-Glo luminescence, single point, set 2; BacTiter-Glo ATP, 48 h; yeast lacking PDR1 and PDR3 efflux regulators; inhibition, % at 9.4 µM; 310,000 tested, 0.32% active; AID 504621, 2011;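 active = every replicate shows inhibition above about 80%, whatever the replicate mean, limit read from the data; inconclusive = mean inhibition reaches the set limit but some replicate falls short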;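 note: 0% = DMSO neutral controls and 100% = 20 µM radicicol positive controls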
* = called active by the depositor; ? = inconclusive; . = not tested or not shown. Only some compounds are listed: those with a hit (about 3% of all), similar ones and a draw of the others.

SMILES | Glyco luc inh | Vif imaging | MITF act | esBAF inh | Wnt act | PfHsp90 yeast 2
CN(C)CCn1c(COc2ccccc2)nc2ccccc21 | 1 | -14 | . | . | 4 | 8
COc1ccc2nc(N3CCC(C)CC3)c(C#N)cc2c1 | 0 | -1 | 84* | 64* | . | 2
O=C(OCc1ccccc1)N1CCC2CC1c1ccc(/C=C/CCCCl)cc12 (stereo not given) | -2 | -5 | . | 59* | 1 | .
COc1ccc(/C=C/C(=O)c2ccc[nH]2)c(OC)c1OC | -1 | 0 | . | 47* | 22 | -24
CCN(c1ccccc1)S(=O)(=O)c1ccc2ccccc2c1 | -3 | 7 | -5 | -6 | 0 | 8
COc1cc(C(=O)OCC(=O)Nc2nnc(-c3ccccc3)o2)cc(OC)c1OC | 3 | 0 | -5 | . | -1 | .
CC1(C)Cc2cccc(OCC(=O)NCc3ccccc3F)c2O1 | -5 | -6 | 1 | -2 | 0 | -15
CCOc1ccc(NC(=O)c2ccncc2)cc1 | 2 | -7 | 8 | . | . | -11
COc1cc(C)c(/C=C(\C#N)C(=O)Nc2cccc(C)c2)cc1C(C)C | 1 | . | 4 | . | -1 | 1
N/C(=N\c1nc2ccccc2o1)NC(=O)c1ccccc1 | 4 | -6 | 54 | . | . | -56
CCC(=O)Nc1ccc2c(c1)Cc1cc([N+](=O)[O-])ccc1-2 | 0 | 3 | 93* | 81* | 48* | -14
CC(=O)c1ccc(NC(=O)CCc2nnc3ccc(N4CCCC4)nn23)cc1 | 1 | 2 | 43 | 57* | 10 | -5
Cc1cccc(C(=O)Nc2ccc(C(=O)/C=C/c3cccnc3)cc2)c1 | -8 | 0 | -26 | 42* | . | -58
CO[C@@H]1CN(C)C(=O)c2ccc(NC(=O)c3ccc4c(c3)OCO4)cc2OC[C@H](C)NC[C@@H]1C | . | . | . | -4 | . | .
O=C(N=Nc1c(O)[nH]c2ccccc12)c1ccc2c(c1)OCO2 | -9 | 10 | 0 | . | 46* | -4
COc1cccc(/C=N/Nc2ncccc2[N+](=O)[O-])c1OC | -19 | 5 | . | . | 9 | 2
O=C(N/N=C/C(Br)=C/c1ccccc1)c1cnccn1 | 9 | -12 | 35 | 50* | 33* | -8
CSC(=S)NN=C(C)c1cccc(C)n1 | -8 | 4 | . | . | -16 | 105*
CO[C@@H]1CN(C)C(=O)c2ccc(NC(=O)Nc3ccc4c(c3)OCO4)cc2OC[C@@H](C)NC[C@@H]1C | . | . | . | 87* | . | .
COc1ccc(/C=N\NC(=O)c2ccc(-c3ccccc3)cc2)c(OC)c1OC | 0 | . | -1 | . | -1 | 17
Nc1ccc(-c2nc3ccccc3s2)cn1 | -3 | 0 | 39 | 13 | 38* | -11
Nc1nc(SCc2ccccc2)c2ncn(C3OC(CO)C(O)C3O)c2n1 (stereo not given) | 2 | -2 | -6 | 7 | -1 | 15
CCCNC(=O)C[C@H]1C[C@@H]2c3cc(NC(=O)NC4CCCCC4)ccc3O[C@@H]2[C@H](CO)O1 | . | . | . | -3 | . | .
CCCCc1ccc(NC(=O)C2CCCO2)cc1 (stereo not given) | -5 | 5 | 105* | 20 | . | -2
Nc1nc(SCc2ccccc2)[nH]c(=O)c1-c1ccccc1 | -4 | 1 | 68 | 45* | 16 | -4
SMILES | Glyco luc inh | Vif imaging | MITF act | esBAF inh | Wnt act | PfHsp90 yeast 2
O=C(Cc1ccccc1)Nc1nc(-c2ccc(F)c(F)c2)cs1 | -3 | -14 | 29 | 16 | 4 | -22
Cc1cc(C)nc(SCc2csc(-c3ccccc3)n2)n1 | -11 | -3 | 113* | . | . | -25
CCOC(=O)c1nn(-c2ccccc2)cc1O | 0 | -6 | 49 | 37 | 15 | -12
O=S(=O)(O)c1ccc(N=Nc2ccccc2)cc1 | 5 | -7 | . | -1 | -1 | 6
Cc1ccc(-n2c(Cl)c(Cl)nc(Cl)c2=O)cc1 | -21 | . | -94 | . | . | 105*
CN(C)S(=O)(=O)c1cccc(C(=O)N=C2N=C3C=CC(Cl)=CN3Cc3ccccc32)c1 | -1 | 4 | 26 | . | 63* | 0
COc1ccccc1OCCCC(=O)NCc1ccco1 | 0 | 59* | 0 | . | -1 | .
Cc1ccc(C(=O)N/C(N)=N/c2nc3ccccc3o2)cc1 | 0 | -16 | 51 | 43* | . | 5
CCOC(=O)N1CCC(N2Cc3cccc(C(=O)Nc4ccc(OC)c(OC)c4)c3C2=O)CC1 | -3 | -2 | 3 | 10 | 1 | 18
CC1CCCC(C)N1C(=O)c1cc(-c2ccc(Cl)c(Cl)c2)on1 (stereo not given) | -2 | -12 | 97* | 80* | . | .
CCCCc1ccc(NC(=O)Nc2cccnc2)cc1 | -1 | 12 | 62 | 51* | 12 | 19
COC(=O)[C@@H]1[C@@H](CO)[C@@H]2Cn3c(ccc(-c4ccc(F)cc4)c3=O)[C@@H]2N1C | . | . | . | 0 | . | .
c1ccc(C2Nc3ccccc3-c3nc4ccccc4n32)nc1 (stereo not given) | 2 | -1 | 21 | . | 37* | -5
CCN(CC)C1Oc2cc3c(cc2C(c2cc(OC)c(OC)c(OC)c2)C1C)OCO3 (stereo not given) | 10 | 55* | -37 | -16 | -4 | -19
COC(=O)[C@H]1C[C@@]2(O)CN(S(=O)(=O)c3ccc(C)cc3)C[C@@]2(OC(=O)NCc2ccccc2F)C[C@H]1C(=O)OC | 1 | 6 | . | -3 | -4 | .
CCCc1ccc2oc(C(=O)NCCc3cnn(C)c3)c(C)c2c1 | -1 | -12 | 68 | 47* | 30 | 2
Cc1cccc(N2CCN(C(=O)Cn3sc4nc(C)cc(C)c4c3=O)CC2C)c1 (stereo not given) | -1 | -2 | -5 | 6 | . | 167*
Nc1ccc(C(=O)N/N=C/c2ccccc2)cc1 | 0 | 3 | 84* | . | 22 | -35
Cn1c(C(=O)NCc2cccs2)cc2oc3ccccc3c21 | -9 | -10 | 41 | 52* | 11 | 20
CC1=CCC(C(=O)O)C(C(=O)Nc2ccc(-c3nc4ccc(C)cc4s3)cc2)C1 (stereo not given) | -11 | 14 | 14 | -20 | 58* | -60
CCn1c(SCC(=O)NC2CCCC2)nc2c(c1=O)SCC2 | 0 | 0 | . | -8 | -1 | .
CCCNC(=O)c1cc2ccccc2c(=O)o1 | 4 | 1 | -2 | . | 2 | 3
CC(=O)Oc1ccc(C(=O)Nc2ccccc2C(=O)NCC(C)C)cc1 | -1 | -2 | -4 | -7 | -1 | -6
